# Results reported in ChEMBL document CHEMBL3988442, “University of Dundee, Small-Polar-MMV Screening Library” (2021).
# Molecular target: T1, Aspartate--tRNA(Asp/Asn) ligase (Mycobacterium tuberculosis (strain ATCC 25618 / H37Rv)) (UniProt P9WFW3)
# T1 sequence (whole entry): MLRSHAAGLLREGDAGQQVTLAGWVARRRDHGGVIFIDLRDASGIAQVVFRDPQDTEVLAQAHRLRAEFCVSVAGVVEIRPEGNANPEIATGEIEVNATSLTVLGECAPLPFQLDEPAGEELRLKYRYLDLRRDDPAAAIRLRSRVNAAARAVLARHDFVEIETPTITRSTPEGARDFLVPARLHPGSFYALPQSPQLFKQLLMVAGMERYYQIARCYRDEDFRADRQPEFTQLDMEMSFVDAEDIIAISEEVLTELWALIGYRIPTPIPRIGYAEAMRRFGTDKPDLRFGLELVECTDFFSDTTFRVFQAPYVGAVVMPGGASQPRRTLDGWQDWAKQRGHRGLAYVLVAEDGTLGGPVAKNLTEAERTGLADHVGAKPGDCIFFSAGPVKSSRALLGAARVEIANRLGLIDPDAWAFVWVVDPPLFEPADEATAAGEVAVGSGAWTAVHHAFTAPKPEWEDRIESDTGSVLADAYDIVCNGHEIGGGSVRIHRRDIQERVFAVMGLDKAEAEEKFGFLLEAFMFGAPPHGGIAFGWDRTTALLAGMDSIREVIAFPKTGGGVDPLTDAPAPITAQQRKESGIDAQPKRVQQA
# Assay: Assay for Asp RNA synthetase-1 from Mycobacterium tuberculosis
# Type: functional
# Parameters: scale not given: in the data most compounds retested in dose-response had high values
# Conditions: 30 µM
row,SMILES,Percent Effect [%]
1,CN(CCO)Cc1nnc(C2CCN(C(=O)c3cccnc3)CC2)n1C,-0.977
2,O=C(O)c1ccc(F)c(S(=O)(=O)Nc2ccc(-n3cccn3)c(Cl)c2)c1,-5.11
3,CN1C(=O)CC(C(=O)O)C12CCN(Cc1ccc(F)cc1Cl)CC2 (stereo not given),-1.07
4,O=C1CC(c2cccs2)c2cnn(C3CCCC3)c2N1 (stereo not given),-1.62
5,CCCSCC(=O)Nc1ncn(CC(=O)NCc2ccccc2)n1,1.55
6,CN(C)C(=O)CNC(=O)c1cc(Br)c2c(c1)OCCO2,3
7,CSC(C)(C)CNC(=O)NCCC1CCN(C)CC1,-1.57
8,N#CC(Sc1nnnn1C1CCOCC1)C1CCCCC1 (stereo not given),-2.4
9,CC(C)N1CCC(NCc2cccnc2N(C)C)CC1,-1.8
10,Cc1ncc(C(=O)N2C[C@H]3CC[C@@H]2CN(S(=O)(=O)N(C)C)C3)c(C)n1,-0.678
11,O=C(CCNS(=O)(=O)c1ccc2c(c1)CCCC2)NCc1ccoc1,0.701
12,c1ccc(OCCN2CCCC(c3noc(C4CC4)n3)C2)cc1 (stereo not given),-0.885
13,CC(C)CN1CCCn2nc(CNC(=O)c3cccnc3O)cc2C1,-2.56
14,Cc1cc(NC(=O)Cn2cc(C#N)c(=O)c3cc(Br)ccc32)no1,-2.42
15,O=C(NCCc1cccc(O)c1)NC1CCN(c2ccccc2)C1=O (stereo not given),-2.7
16,COCc1nc(CN2CCC3(CCCO3)CCC2=O)no1 (stereo not given),-3.94
17,COc1c(C)cnc(CSc2nnc(C)s2)c1C,-1.18
18,CCNC(=O)NC(=O)CSC(C)c1ccccc1F (stereo not given),2.19
19,O=C(NCCCn1cccn1)N1CCCC1c1ccncc1 (stereo not given),-0.931
20,COc1ccc([C@@H]2CN(C(=O)CCC(F)(F)F)C[C@H]2NC(C)=O)cc1,-2.84
